Experiment in all cases: DAPPL (digital affinity profiling via proximity ligation, sequencing); 10 mM Tris-HCl pH 7.5, 50 mM NaCl, 1 mM DTT, 4% glycerol, room temperature, 30 min; GST-TFs on glutathione beads, 16-mer random dsDNA library, 0.1% formaldehyde crosslink after washing; high values mean tight binding
What all share (details): protein: recombinant; tags: N-terminal GST; dsDNA, one strand shown

The target in one experiment is T1, FLI1 (Homo sapiens, UniProt Q01543 1-452).
T1 sequence: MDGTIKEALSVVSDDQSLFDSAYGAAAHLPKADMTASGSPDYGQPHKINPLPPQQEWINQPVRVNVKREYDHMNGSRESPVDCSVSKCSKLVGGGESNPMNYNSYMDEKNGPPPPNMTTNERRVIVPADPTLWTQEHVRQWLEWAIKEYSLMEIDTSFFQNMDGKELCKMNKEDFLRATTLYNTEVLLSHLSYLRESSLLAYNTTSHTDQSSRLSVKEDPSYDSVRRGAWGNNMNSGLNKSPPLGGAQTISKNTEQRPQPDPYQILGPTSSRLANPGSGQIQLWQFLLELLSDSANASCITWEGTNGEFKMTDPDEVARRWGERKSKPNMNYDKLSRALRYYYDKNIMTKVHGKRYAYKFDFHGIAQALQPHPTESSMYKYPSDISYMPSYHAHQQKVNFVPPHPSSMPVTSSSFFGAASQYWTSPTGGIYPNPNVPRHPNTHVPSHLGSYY
In outline:
(§1)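 Pools of DNA-barcoded human transcription factors, expressed in yeast as GST fusions on glutathione beads and combined with a tag-only sample, were incubated with 200 nmole of a 16-mer random double-stranded DNA library. Incubation took 30 min at room temperature in Tris/NaCl/DTT/glycerol buffer and was followed by washing, 0.1% formaldehyde crosslinking, proximity ligation (BsaI/T4 ligase, 1 h, 37 °C), PCR amplification and sequencing on an Illumina NextSeq500. Binding signal is the ratio of a hexamer's read frequency for a factor to its frequency for the tag-only sample.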

Another experiment addresses T2, ELK1 (Homo sapiens, UniProt P19419 1-428).
T2 sequence: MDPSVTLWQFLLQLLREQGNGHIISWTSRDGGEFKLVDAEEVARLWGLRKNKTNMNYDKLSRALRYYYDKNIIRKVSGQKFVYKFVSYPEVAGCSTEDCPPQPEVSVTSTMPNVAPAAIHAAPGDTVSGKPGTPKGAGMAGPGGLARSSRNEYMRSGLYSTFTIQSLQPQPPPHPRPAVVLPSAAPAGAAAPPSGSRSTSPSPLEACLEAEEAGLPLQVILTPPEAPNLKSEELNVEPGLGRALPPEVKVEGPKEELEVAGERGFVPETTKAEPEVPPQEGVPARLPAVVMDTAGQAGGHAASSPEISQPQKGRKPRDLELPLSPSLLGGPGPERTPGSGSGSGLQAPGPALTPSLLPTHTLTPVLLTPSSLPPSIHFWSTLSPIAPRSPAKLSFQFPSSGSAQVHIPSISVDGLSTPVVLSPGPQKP
The procedure, abridged: as §1

The target in another experiment is T3, GABPA (Homo sapiens, UniProt Q06546 1-454).
T3 sequence: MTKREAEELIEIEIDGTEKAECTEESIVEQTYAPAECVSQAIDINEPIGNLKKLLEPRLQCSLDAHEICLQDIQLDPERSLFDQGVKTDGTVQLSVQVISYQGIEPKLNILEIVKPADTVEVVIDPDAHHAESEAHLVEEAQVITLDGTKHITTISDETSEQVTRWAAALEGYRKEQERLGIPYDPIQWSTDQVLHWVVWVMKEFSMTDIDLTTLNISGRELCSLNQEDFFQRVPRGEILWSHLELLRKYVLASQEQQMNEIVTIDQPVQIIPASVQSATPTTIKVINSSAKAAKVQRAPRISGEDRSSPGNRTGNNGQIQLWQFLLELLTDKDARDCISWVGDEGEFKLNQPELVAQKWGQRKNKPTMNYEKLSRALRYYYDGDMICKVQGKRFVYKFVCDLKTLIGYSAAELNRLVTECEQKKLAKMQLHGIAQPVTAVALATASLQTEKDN
In outline:
as §1

In the next experiment the target is T4, ERG (Homo sapiens, UniProt P11308 1-479).
T4 sequence: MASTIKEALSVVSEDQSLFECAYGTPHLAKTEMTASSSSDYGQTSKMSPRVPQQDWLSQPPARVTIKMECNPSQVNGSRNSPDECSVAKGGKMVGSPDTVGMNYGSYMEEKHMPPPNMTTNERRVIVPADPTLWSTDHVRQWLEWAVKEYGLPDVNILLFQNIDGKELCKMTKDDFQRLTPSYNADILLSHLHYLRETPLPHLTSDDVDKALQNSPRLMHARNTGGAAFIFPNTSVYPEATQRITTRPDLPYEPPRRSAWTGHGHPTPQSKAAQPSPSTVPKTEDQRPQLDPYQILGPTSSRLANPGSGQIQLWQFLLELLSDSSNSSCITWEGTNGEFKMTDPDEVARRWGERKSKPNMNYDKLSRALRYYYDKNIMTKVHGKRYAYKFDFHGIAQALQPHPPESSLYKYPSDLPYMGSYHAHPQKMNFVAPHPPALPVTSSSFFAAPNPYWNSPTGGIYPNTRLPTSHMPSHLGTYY
The procedure, abridged:
as §1

A further experiment has as its target ELF1 (Homo sapiens, UniProt P32519 1-619). In outline:
as §1

A further experiment has as its target T5, EHF (Homo sapiens, UniProt Q9NZC4 1-300).
T5 sequence: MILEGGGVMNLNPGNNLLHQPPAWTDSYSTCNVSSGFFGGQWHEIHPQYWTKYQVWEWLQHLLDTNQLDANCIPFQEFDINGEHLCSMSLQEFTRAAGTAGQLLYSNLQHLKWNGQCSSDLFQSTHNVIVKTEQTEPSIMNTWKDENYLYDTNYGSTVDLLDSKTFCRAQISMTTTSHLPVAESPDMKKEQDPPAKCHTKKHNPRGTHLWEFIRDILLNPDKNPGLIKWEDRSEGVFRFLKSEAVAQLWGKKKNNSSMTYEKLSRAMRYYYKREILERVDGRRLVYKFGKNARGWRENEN
The procedure, abridged: as §1

A further experiment deals with SPI1 (Homo sapiens, UniProt P17947 1-270). The procedure, abridged:
as §1

Another experiment deals with SPIB (Homo sapiens, UniProt Q01892 1-262). The procedure, abridged:
as §1

A further experiment concerns the target T6, ELK3 (Homo sapiens, UniProt P41970 1-407).
T6 sequence: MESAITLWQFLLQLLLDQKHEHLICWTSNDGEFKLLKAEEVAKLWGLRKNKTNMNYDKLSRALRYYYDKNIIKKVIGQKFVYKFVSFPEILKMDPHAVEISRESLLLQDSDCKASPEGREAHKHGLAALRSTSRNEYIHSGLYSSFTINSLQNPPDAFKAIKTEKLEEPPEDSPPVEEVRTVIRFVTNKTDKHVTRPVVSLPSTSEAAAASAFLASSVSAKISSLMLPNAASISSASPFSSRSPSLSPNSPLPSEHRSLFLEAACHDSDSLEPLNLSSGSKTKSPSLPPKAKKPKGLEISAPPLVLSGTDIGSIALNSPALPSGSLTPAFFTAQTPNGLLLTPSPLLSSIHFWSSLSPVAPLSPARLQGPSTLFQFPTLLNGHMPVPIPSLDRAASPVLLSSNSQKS
The procedure, abridged: as §1

Chain of ELF1 (P32519 whole entry): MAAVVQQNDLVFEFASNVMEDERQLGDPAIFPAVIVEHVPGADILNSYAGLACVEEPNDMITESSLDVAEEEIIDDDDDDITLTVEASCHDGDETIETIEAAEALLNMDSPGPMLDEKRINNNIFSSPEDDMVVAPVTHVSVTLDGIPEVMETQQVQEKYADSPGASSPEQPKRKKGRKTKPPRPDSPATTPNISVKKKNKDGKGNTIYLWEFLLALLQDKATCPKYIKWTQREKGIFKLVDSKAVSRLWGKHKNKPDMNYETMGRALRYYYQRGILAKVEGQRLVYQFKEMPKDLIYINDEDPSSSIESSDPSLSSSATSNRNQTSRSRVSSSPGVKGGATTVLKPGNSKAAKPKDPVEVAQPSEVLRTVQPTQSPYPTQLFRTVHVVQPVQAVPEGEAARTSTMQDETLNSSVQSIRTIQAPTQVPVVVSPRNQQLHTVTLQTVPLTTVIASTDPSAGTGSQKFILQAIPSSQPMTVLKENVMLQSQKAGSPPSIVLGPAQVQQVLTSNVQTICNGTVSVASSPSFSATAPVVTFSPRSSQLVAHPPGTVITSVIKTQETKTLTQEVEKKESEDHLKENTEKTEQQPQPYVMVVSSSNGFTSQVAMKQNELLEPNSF
Chain of SPIB (Q01892 whole entry): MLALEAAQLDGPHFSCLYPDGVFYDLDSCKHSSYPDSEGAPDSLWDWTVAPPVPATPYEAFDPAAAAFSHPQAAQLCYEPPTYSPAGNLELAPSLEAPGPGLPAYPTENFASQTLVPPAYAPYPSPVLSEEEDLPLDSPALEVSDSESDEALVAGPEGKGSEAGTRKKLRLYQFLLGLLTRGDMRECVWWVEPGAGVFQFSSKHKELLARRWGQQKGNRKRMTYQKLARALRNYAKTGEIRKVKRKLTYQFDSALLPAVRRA

Consider CTCTCT, for which the binding signal with FLI1 is 1.77 fold enrichment (6-mer frequency, TF over GST control); with ELK1, 1.78 fold enrichment (6-mer frequency, TF over GST control); with GABPA, 1.56 fold enrichment (6-mer frequency, TF over GST control); in the experiment with ERG, 1.62 fold enrichment (6-mer frequency, TF over GST control); in the experiment with ELF1, 1.76 fold enrichment (6-mer frequency, TF over GST control); with EHF, 1.66 fold enrichment (6-mer frequency, TF over GST control). Further, the binding signal is 1.53 fold enrichment (6-mer frequency, TF over GST control) with SPI1; 1.56 fold enrichment (6-mer frequency, TF over GST control) with SPIB; 1.49 fold enrichment (6-mer frequency, TF over GST control) in the experiment with ELK3.
Regarding GTACTT, the binding signal is 1.92 fold enrichment (6-mer frequency, TF over GST control) with FLI1; 2.32 fold enrichment (6-mer frequency, TF over GST control) in the experiment with ELK1; 1.81 fold enrichment (6-mer frequency, TF over GST control) with GABPA; 1.88 fold enrichment (6-mer frequency, TF over GST control) with ERG; 1.9 fold enrichment (6-mer frequency, TF over GST control) with ELF1; 1.96 fold enrichment (6-mer frequency, TF over GST control) with EHF. Also, the binding signal with SPI1 is 1.94 fold enrichment (6-mer frequency, TF over GST control); in the experiment with SPIB, 1.78 fold enrichment (6-mer frequency, TF over GST control); with ELK3 it was 2.51 fold enrichment (6-mer frequency, TF over GST control).
As for ACTTCG, the binding signal in the experiment with FLI1 was 1.38 fold enrichment (6-mer frequency, TF over GST control); with ELK1, 1.38 fold enrichment (6-mer frequency, TF over GST control); in the experiment with GABPA, 1.46 fold enrichment (6-mer frequency, TF over GST control); with ERG it was 1.47 fold enrichment (6-mer frequency, TF over GST control); in the experiment with ELF1, 1.33 fold enrichment (6-mer frequency, TF over GST control); with EHF, 1.3 fold enrichment (6-mer frequency, TF over GST control). The binding signal with SPI1 was 1.44 fold enrichment (6-mer frequency, TF over GST control); in the experiment with SPIB, 1.39 fold enrichment (6-mer frequency, TF over GST control); with ELK3, 1.49 fold enrichment (6-mer frequency, TF over GST control).
Consider GATGTA, for which the binding signal with FLI1 was 1.29 fold enrichment (6-mer frequency, TF over GST control); with ELK1 it was 1.46 fold enrichment (6-mer frequency, TF over GST control); in the experiment with GABPA, 1.21 fold enrichment (6-mer frequency, TF over GST control); with ERG it was 1.27 fold enrichment (6-mer frequency, TF over GST control); with ELF1, 1.26 fold enrichment (6-mer frequency, TF over GST control); with EHF, 1.38 fold enrichment (6-mer frequency, TF over GST control). The binding signal with SPI1 is 1.3 fold enrichment (6-mer frequency, TF over GST control); with SPIB, 1.31 fold enrichment (6-mer frequency, TF over GST control); in the experiment with ELK3, 1.35 fold enrichment (6-mer frequency, TF over GST control).
In the case of GTATAT, the binding signal with FLI1 was 1.13 fold enrichment (6-mer frequency, TF over GST control); with ELK1, 1.22 fold enrichment (6-mer frequency, TF over GST control); in the experiment with GABPA, 1.13 fold enrichment (6-mer frequency, TF over GST control); with ERG it was 1.09 fold enrichment (6-mer frequency, TF over GST control); with ELF1, 1.17 fold enrichment (6-mer frequency, TF over GST control); in the experiment with EHF, 1.2 fold enrichment (6-mer frequency, TF over GST control). The binding signal with SPI1 was 1.13 fold enrichment (6-mer frequency, TF over GST control); in the experiment with SPIB, 1.23 fold enrichment (6-mer frequency, TF over GST control); in the experiment with ELK3, 1.11 fold enrichment (6-mer frequency, TF over GST control).
Consider TTTTCT, for which the binding signal was 1.31 fold enrichment (6-mer frequency, TF over GST control) in the experiment with FLI1; 1.29 fold enrichment (6-mer frequency, TF over GST control) with ELK1; 1.27 fold enrichment (6-mer frequency, TF over GST control) with GABPA; 1.34 fold enrichment (6-mer frequency, TF over GST control) in the experiment with ERG; 1.29 fold enrichment (6-mer frequency, TF over GST control) with ELF1; 1.46 fold enrichment (6-mer frequency, TF over GST control) with EHF. The binding signal in the experiment with SPI1 is 1.45 fold enrichment (6-mer frequency, TF over GST control); in the experiment with SPIB, 1.18 fold enrichment (6-mer frequency, TF over GST control); with ELK3, 1.31 fold enrichment (6-mer frequency, TF over GST control).
On to ACTTTG, for which the binding signal is 1.27 fold enrichment (6-mer frequency, TF over GST control) with FLI1; 1.29 fold enrichment (6-mer frequency, TF over GST control) in the experiment with ELK1; 1.12 fold enrichment (6-mer frequency, TF over GST control) with GABPA; 1.19 fold enrichment (6-mer frequency, TF over GST control) with ERG; 1.26 fold enrichment (6-mer frequency, TF over GST control) in the experiment with ELF1; 1.19 fold enrichment (6-mer frequency, TF over GST control) with EHF. In addition, the binding signal in the experiment with SPI1 is 1.2 fold enrichment (6-mer frequency, TF over GST control); with SPIB, 1.16 fold enrichment (6-mer frequency, TF over GST control); with ELK3, 1.07 fold enrichment (6-mer frequency, TF over GST control).

The values above are taken from publication PMC7862700, “An all-to-all approach to the identification of sequence-specific readers for epigenetic DNA modifications on cytosine”.
